# The list is not random: actives were taken first. Their share in the collection is about 21%.
# TDP1 cell CPT = growth inhibition of DT40 Tdp1-/-;hTDP1 cells with camptothecin (screen for TDP1 inhibitors) | chicken DT40 Tdp1-/-;hTDP1 cells + 20 nM CPT, ATP luminescence, 48 h | Potency, µM (series often up to 46.2 µM), for inactives: at the highest dose activity change, negative = growth inhibition, actives largely listed as inhibitors | 12% of 420,000 active; further: potency means the concentration at half of the fitted maximal effect; nearly all actives have a fitted effect of over 55% in size
#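 Chicken DT40 Tdp1-/- cells complemented with human TDP1, 400 cells/well, exposed to compounds plus 20 nM camptothecin for at least 48 h at 37 C; viability read as ATP content by CellTiter-Glo luminescence.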
# ELG1 DNA repair = ELG1-dependent DNA repair inhibition. Potency, µM (series often up to 46.1 µM), inactives show at the highest dose activity change, negative = inhibition, usual class: inhibitors. HEK293T ELG1-luciferase reporter, luminescence, 16 h; DNA damage induced by 5-fluorouridine. AID 504467. 2.3% of 330,000 active; further: potency means the concentration at half of the fitted maximal effect; nearly all actives have a fitted effect of over 55% in size
#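 5-Fluorouridine DNA damage + compound/DMSO, 2,000 cells/well, 16 h, 37 °C/5% CO2. ONE-Glo, 30 min RT, luminescence. Readout = decrease in reporter signal.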
# RORg inh = blocks mouse ROR gamma transcriptional activity; P51450; Drosophila S2 Gal4-RORgamma UAS-luciferase reporter, 20 h; Potency, µM (highest dose often 53.6 µM), for the others: at the highest dose activity change, negative = inhibition, usual class: inhibitors; 5.4% of 310,000 active; further: potency means the concentration at half of the fitted maximal effect; nearly all actives have a fitted effect of over 60% in size
# Target sequence (P51450 whole entry, looked up, the tested form may be a part): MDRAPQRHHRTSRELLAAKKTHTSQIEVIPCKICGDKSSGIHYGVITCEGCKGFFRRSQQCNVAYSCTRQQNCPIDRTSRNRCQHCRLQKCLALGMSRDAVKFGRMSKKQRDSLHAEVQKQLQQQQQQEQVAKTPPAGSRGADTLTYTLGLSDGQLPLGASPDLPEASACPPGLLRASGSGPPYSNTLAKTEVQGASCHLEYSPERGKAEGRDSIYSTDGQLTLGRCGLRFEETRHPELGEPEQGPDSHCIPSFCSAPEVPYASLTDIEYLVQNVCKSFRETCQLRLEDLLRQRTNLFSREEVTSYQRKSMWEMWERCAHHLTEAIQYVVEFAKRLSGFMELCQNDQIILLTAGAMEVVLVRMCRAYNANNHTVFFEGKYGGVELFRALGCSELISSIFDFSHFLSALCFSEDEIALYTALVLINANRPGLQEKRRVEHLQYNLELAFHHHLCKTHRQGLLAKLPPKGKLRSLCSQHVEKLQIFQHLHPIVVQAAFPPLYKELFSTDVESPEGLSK
#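 ROR gamma transcriptional activity was tracked as Gal4-UAS luciferase output in stably transfected Drosophila Schneider cells, with compound added 1 hr before 700 uM copper sulfate induction and a 20 hr ambient-temperature incubation.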
# Gal4-VP16 FLuc = Gal4-VP16 reporter inhibition counter-screen. Potency, µM (doses to about 53.6 µM), without a hit: at the top dose activity, negative = inhibition, most hits filed as inhibitors. Drosophila S2 Gal4-VP16 UAS-luciferase, luminescence, 20 h. 3.5% of 310,000 active;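 further: Gal4-VP16 expression switched on by copper sulfate through the metallothionein promoter; potency means the concentration at half of the fitted maximal effect; nearly all actives have a fitted effect of over 50% in size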
# IL1B secr inh = inflammasome signaling inhibition, IL-1 beta readout | 4.7% of 360,000 active | AID 743279 | THP-1 LPS/ATP IL-1B secretion, AlphaLISA, 16 h; active compounds read low | activity change, % at 57.5 µM; in the data active means activity change below about -50%; inconclusive means mostly about -30% to -49%
#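 THP-1 cells pretreated 1 hr with compounds (up to 57.5 uM final), then stimulated with LPS (250 ng/mL final) plus ATP (1.25 mM final); secreted IL-1B measured by AlphaLISA after 16 hr, decreased signal indicating inhibition.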
# TDP1 cell noCPT = qHTS for Inhibitors of human tyrosyl-DNA phosphodiesterase 1 (TDP1): qHTS in cells in absence of CPT | DT40 Tdp1-/- hTDP1 cells, no CPT, ATP luminescence, 48 h | Potency, µM (doses to about 46.2 µM), inactives show at the top dose activity change, negative = growth inhibition, most hits filed as inhibitors | 15% of 420,000 active | AID 686978, 2013; further: potency means the concentration at half of the fitted maximal effect; nearly all actives have a fitted effect of over 55% in size
#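 Luminescent ATP content (CellTiter-Glo) served as the growth readout. Knockout chicken DT40 cells expressing human TDP1 were exposed to compounds without camptothecin for a minimum 48 hr at 37 °C.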
# Starred values were filed as active, the others as inactive; ? = inconclusive; · = no result shown; [ ] = another dose, or the depositor's remark. Unless noted, the call rests on the fitted dose curve; in most records, active means well fitted curve in the direction sought with a large enough effect; inconclusive means small, poorly fitted or top-dose-only effect, or another doubt; inactive means no such curve, though single readings can be large; an effect the other way counts as inactive or inconclusive. On the % scale 0 is the no-effect control and ±100 the full control effect.
SMILES,TDP1 cell CPT,ELG1 DNA repair,RORg inh,Gal4-VP16 FLuc,IL1B secr inh,TDP1 cell noCPT
CC(C)/C=C/C(=O)N1CCC(N2CCC(C(=O)N3CCOCC3)CC2)CC1,-3%,4%,10%,-4%,-12,-2%
CCCS(=O)(=O)NC(=O)C1(C)CCCN(C(=O)c2oc3ccccc3c2C)C1 (stereo unspecified),-22%,·,·,·,11,-2%
CC(=O)SC(C[N+](=O)[O-])c1cn(C(C)=O)c2ccccc12 (stereo unspecified),4.6µM*,?,11µM*,?,-82*,2.9µM*
CCOc1ccccc1C(=O)N(C)CC(=O)Nc1ccc(OC)cc1,5%,-6%,-2%,4%,7,-14%
CCn1c(SCc2ccc(C(=O)Nc3cc(C)cc(C)c3)cc2)nnc1-c1ccncc1,?,?,27%,-2%,-65*,?
CCOC(=O)c1c(-c2ccc(C)o2)csc1NC(=O)CN1CCCCC1,?,-10%,-6%,2%,?,21µM*
Cc1cc(OC(=O)c2ccco2)c(Sc2ccccc2[N+](=O)[O-])c(=O)o1,?,0%,-4%,2%,7,18µM*
COc1ccc2nc(-c3ccccc3)cc(C(=O)N3CCC3)c2c1,23µM*,-27%,·,·,-18,16µM*
CCOC(=O)c1[nH]c(C)c(CCC(=O)NCc2ccc(N(C)C)cc2)c1C,-26%,·,·,·,·,-26%
Cc1nn2c(=O)cc(COC(=O)c3ccc(NC(=O)c4cccs4)cc3)nc2s1,16µM*,·,·,·,·,15µM*
COc1ccc(NC(=O)N(Cc2cc3ccc(OC)cc3[nH]c2=O)CC2CCCO2)cc1 (stereo unspecified),18µM*,10µM*,-11%,1%,-17,13µM*
O=C(Nc1ccc(Cl)c(Cl)c1)N[C@@H]1CC[C@@H](CCn2cc(C3CCCCC3)nn2)O[C@@H]1CO,?,·,·,·,58,21µM*
Cc1ccc2ncc(C(=O)Nc3ccc(F)cc3F)c(=O)n2c1,-5%,·,·,·,·,-6%
COc1ccc(NC(=O)Cn2nnc(-c3nc(-c4ccncc4)no3)c2N)cc1OC,4%,·,·,·,·,-5%
O=C(NNC1=NS(=O)(=O)c2ccccc21)c1ccc(Cl)cc1,4%,?,-42%,?,-17,-7%
Cc1ccc(-n2ncc(C(=O)Nc3cc(Cl)ccc3C)c2C2CCNCC2)cc1C,16µM*,?,-22%,-13%,-30,23µM*
O=C(NCCCN1CCCC1=O)Nc1ccc(Br)cc1Cl,9%,?,23%,6%,-5,1%
COc1ccc(C2=NS(=O)(=O)N(C)C(C(=O)Nc3ccc4c(c3)OCO4)=C2)cc1OC,16µM*,-20%,-4%,-14%,8,16µM*
CN(C[C@H](Cc1ccccc1)N(C[C@H](CC1CCCCC1)N(CCc1ccccc1)N=O)N=O)N=O,26µM*,-7%,0%,1%,11,?
COc1cc(/C=C/C(=O)Nc2cccc(S(=O)(=O)NC3=NCCCCC3)c2)ccc1OCC#N,?,?,·,·,-56*,26µM*
CC1CCCN(S(=O)(=O)c2ccc(C(=O)Nc3nnc(-c4ccccc4Cl)o3)cc2)C1 (stereo unspecified),2.9µM*,-28%,0.1µM*,0.16µM*,17,6.5µM*
CNC(=O)NC(=O)CSc1ccc(S(=O)(=O)N(C)C2CCCCC2)cn1,-10%,18%,·,·,21,?
Cc1cccc(OCCNC(=O)c2ccc(Cl)c(S(=O)(=O)NCc3cccnc3)c2)c1,3.7µM*,?,·,·,104,2.6µM*
Cc1ccc(OCc2cc(C(=O)NC3CCCCC3)no2)cn1,13µM*,?,-14%,?,19,8.2µM*
CCN(CC)CCNC(=O)c1ccc(Cl)c(S(=O)(=O)Nc2ccccc2OC)c1,-19%,17%,4%,0%,13,?
SMILES,TDP1 cell CPT,ELG1 DNA repair,RORg inh,Gal4-VP16 FLuc,IL1B secr inh,TDP1 cell noCPT
Cc1cccc(NC(=S)N2CCN(S(=O)(=O)c3cccc(F)c3)CC2)c1,-3%,-2%,11µM*,1%,-14,-22%
Cc1cccc(NC(=O)COc2cccc3c(=O)n(C)ccc23)c1C,23µM*,·,·,·,·,18µM*
Cc1oc2c(c(C)cc3oc(=O)c(CC(=O)NCc4ccc(F)cc4)c(C)c32)c1C,-8%,·,·,·,·,-1%
Cc1ccc(C)c(S(=O)(=O)N2CCN(C(=O)c3ccc(-n4cncn4)c([N+](=O)[O-])c3)CC2)c1,?,-3%,·,·,-1,?
CC(=O)Nc1ccc(S(=O)(=O)N2CCN(C(=O)c3ncoc3-c3ccccc3)CC2)cc1,?,-1%,8%,28%,14,12µM*
COc1ccc(/C=N/NC(=O)c2nc(-c3ccccc3)cc(-c3ccccc3)n2)cc1O,13µM*,6.5µM*,41%[10 µM],-15%,-82*,16µM*
COc1ccc(OCC(=O)Nc2ccccc2N2CCCCC2)cc1,1.6µM*,?,?,-7%,3,1.6µM*
CCOC(=O)CC1CCCCN1C(=O)c1cc(COc2cccc3cnccc23)on1 (stereo unspecified),1.6µM*,?,?,4µM*,-12,3.7µM*
Cc1ccc(NC(=O)c2ccc3c(=O)n4nc(Nc5ccccc5C)sc4nc3c2)cc1C,2.9µM*,·,·,·,·,5.8µM*
CCn1nc(C)c(CNC(=O)Nc2ccc3c(c2)OCO3)c1C,-11%,?,-20%,3%,23,-9%
COC(c1ccccc1)c1nnc(CCC(=O)N2CCCCCCC2)o1 (stereo unspecified),-6%,8%,7%,-11%,19,-15%
Cc1cccc(NC(=O)c2nc[nH]c2C(=O)N2CCC(C)CC2)c1,1%,-4%,·,·,-13,-6%
COc1ccc(CN2CCN(C(=O)C3CCC(CNS(=O)(=O)c4ccc(C)cc4)CC3)CC2)c(OC)c1OC (stereo unspecified),?,12µM*,29%,-1%,-12,21µM*
COc1ccc(NC(=S)Nc2ccc3cn[nH]c3c2)cc1,-20%,4%,-35%,18%,-8,8%
COC(=O)[C@@H]1CC[C@H](C)[C@@H](c2ccc(C)cc2)N1C(=O)c1ccc(/C=N\OC[C@@H](C)[C@H](OCc2ccccc2)C(C)C)cc1,·,·,-15%[10 µM],-2%[10 µM],·,·
CC(NC(=O)C1CCN(c2nc3ccccc3nc2C(F)(F)F)CC1)c1ccccc1 (stereo unspecified),-24%,·,·,·,·,?

# Compound activity as filed in PubChem BioAssay.
